Results as given in ChEMBL document CHEMBL1961873, “Compounds: GSK PKIS; Assays: Nanosyn kinase panel” (2012).

Columns and labels:
[1] = biological target: Casein kinase I isoform gamma-2 (Homo sapiens) (UniProt P78368); details: at 1 µM
[2] = biological target: Casein kinase I isoform gamma-3 (Homo sapiens) (UniProt Q9Y6M4); details: at 0.1 µM
[3] = biological target: Casein kinase I isoform gamma-3 (Homo sapiens) (UniProt Q9Y6M4); details: at 1 µM
[4] = biological target: Cyclin-dependent kinase 1 (Homo sapiens) (UniProt P06493); details: at 0.1 µM
Cyclin-dependent kinase 1 (Homo sapiens), sequence (P06493 whole entry, looked up): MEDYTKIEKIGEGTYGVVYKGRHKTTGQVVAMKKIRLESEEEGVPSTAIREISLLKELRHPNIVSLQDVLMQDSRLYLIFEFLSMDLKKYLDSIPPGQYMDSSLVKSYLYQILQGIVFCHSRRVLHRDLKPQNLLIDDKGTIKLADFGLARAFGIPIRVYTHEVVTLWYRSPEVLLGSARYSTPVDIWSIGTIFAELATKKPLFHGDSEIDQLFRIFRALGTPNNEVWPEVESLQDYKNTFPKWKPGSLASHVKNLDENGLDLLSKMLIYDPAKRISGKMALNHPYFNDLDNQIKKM

[5] = biological target: Cyclin-dependent kinase 1 (Homo sapiens) (UniProt P06493); details: at 1 µM
[6] = biological target: Cyclin-dependent kinase 2 (Homo sapiens) (UniProt P24941); details: at 0.1 µM
[7] = biological target: Cyclin-dependent kinase 2 (Homo sapiens) (UniProt P24941); details: at 1 µM
[8] = biological target: Cyclin-dependent kinase 2 (Homo sapiens) (UniProt P24941); details: at 0.1 µM; remark: listed apart in the source
[9] = biological target: Cyclin-dependent kinase 2 (Homo sapiens) (UniProt P24941); details: at 1 µM; remark: listed apart in the source
[10] = biological target: T1, CDK3/Cyclin E (Homo sapiens) (UniProt P24864+Q00526); details: at 0.1 µM
T1 sequence (P24864 whole entry, looked up): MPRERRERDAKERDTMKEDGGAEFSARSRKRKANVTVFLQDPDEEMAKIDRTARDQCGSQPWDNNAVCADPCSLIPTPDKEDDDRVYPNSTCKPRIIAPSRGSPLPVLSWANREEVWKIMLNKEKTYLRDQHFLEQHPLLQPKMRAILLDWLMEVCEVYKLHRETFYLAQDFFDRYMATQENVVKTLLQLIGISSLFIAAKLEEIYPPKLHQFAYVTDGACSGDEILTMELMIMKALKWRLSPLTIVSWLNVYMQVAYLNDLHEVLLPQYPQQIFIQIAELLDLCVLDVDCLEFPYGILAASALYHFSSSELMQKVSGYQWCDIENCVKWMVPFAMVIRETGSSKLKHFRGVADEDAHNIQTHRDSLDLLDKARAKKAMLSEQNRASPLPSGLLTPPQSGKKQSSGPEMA
T1 sequence (Q00526 whole entry, looked up): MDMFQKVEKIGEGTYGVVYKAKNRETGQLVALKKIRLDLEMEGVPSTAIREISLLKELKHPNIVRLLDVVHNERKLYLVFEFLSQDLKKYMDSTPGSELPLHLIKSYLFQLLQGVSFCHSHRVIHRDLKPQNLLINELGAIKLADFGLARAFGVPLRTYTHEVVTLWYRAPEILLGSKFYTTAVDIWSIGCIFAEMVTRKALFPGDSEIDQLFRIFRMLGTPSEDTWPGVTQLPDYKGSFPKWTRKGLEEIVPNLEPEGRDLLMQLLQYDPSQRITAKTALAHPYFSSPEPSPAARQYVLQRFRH

[11] = biological target: T1, CDK3/Cyclin E (Homo sapiens); details: at 1 µM
[12] = biological target: Cyclin-dependent kinase 4 (Homo sapiens) (UniProt P11802); details: at 0.1 µM
Cyclin-dependent kinase 4 (Homo sapiens), sequence (P11802 whole entry): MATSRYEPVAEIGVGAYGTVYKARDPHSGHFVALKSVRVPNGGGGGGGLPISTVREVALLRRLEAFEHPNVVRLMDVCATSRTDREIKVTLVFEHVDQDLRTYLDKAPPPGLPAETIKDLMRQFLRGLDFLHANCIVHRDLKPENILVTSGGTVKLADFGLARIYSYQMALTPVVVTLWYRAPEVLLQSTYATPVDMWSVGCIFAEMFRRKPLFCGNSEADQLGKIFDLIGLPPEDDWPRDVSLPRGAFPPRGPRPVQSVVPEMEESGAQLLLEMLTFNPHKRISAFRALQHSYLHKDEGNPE

[13] = biological target: Cyclin-dependent kinase 4 (Homo sapiens) (UniProt P11802); details: at 1 µM
[14] = biological target: Cyclin-dependent kinase 5 (Homo sapiens) (UniProt Q00535); details: at 0.1 µM
Cyclin-dependent kinase 5 (Homo sapiens), sequence (Q00535 whole entry, looked up): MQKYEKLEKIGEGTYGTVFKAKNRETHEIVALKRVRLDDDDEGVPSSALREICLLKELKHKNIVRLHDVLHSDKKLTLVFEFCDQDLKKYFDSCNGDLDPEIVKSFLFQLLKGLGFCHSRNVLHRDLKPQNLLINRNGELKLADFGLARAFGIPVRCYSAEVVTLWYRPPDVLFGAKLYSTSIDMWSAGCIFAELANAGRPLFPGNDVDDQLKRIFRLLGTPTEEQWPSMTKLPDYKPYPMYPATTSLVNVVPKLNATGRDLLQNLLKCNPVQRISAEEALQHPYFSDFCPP

[15] = biological target: Cyclin-dependent kinase 5 (Homo sapiens) (UniProt Q00535); details: at 1 µM
[16] = biological target: Cyclin-dependent kinase 6 (Homo sapiens) (UniProt Q00534); details: at 1 µM
Cyclin-dependent kinase 6 (Homo sapiens), sequence (Q00534 whole entry): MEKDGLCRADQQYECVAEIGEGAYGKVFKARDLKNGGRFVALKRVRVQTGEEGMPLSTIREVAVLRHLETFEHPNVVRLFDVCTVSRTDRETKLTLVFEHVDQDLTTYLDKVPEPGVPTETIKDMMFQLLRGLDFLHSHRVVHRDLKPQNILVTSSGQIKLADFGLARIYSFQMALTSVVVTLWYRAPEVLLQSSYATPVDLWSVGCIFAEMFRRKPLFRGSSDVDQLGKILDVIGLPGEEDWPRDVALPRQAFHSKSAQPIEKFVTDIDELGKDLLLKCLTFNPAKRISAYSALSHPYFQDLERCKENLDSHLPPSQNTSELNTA

[17] = biological target: Dual specificity protein kinase CLK2 (Homo sapiens) (UniProt P49760); details: at 0.1 µM
Dual specificity protein kinase CLK2 (Homo sapiens), sequence (P49760 whole entry, looked up): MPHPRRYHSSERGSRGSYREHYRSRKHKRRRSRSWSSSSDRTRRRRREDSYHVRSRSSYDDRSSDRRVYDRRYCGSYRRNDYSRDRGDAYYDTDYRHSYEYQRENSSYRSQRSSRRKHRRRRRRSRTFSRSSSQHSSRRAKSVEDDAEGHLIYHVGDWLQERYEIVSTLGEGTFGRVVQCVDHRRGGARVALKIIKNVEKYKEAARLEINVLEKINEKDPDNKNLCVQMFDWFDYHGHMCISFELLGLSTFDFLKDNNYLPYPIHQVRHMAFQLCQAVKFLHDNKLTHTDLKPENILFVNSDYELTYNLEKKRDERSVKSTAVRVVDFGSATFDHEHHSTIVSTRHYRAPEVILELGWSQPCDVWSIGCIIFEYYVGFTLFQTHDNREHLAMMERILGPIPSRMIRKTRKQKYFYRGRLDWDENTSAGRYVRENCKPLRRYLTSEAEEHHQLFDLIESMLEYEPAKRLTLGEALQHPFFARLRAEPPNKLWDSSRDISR

[18] = biological target: Dual specificity protein kinase CLK2 (Homo sapiens) (UniProt P49760); details: at 1 µM
[19] = biological target: Dual specificity protein kinase CLK3 (Homo sapiens) (UniProt P49761); details: at 0.1 µM
Dual specificity protein kinase CLK3 (Homo sapiens), sequence (P49761 whole entry, looked up): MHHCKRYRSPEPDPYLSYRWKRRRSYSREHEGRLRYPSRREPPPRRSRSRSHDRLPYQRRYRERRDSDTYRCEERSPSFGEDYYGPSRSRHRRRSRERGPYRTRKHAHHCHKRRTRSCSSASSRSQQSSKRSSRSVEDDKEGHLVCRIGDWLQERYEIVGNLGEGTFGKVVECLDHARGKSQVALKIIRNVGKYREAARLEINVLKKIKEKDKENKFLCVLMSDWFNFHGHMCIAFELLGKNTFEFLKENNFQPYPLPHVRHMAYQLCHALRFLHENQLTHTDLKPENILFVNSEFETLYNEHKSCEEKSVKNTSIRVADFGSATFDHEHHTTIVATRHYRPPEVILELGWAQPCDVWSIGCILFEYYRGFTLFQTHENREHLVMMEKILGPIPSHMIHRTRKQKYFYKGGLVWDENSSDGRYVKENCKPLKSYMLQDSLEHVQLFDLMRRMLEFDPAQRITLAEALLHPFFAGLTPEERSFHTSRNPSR

[20] = biological target: Cyclin-dependent kinase 6 (Homo sapiens) (UniProt Q00534); details: at 0.1 µM

Casein kinase I isoform gamma-2 (Homo sapiens), sequence (P78368 whole entry, looked up, canonical isoform): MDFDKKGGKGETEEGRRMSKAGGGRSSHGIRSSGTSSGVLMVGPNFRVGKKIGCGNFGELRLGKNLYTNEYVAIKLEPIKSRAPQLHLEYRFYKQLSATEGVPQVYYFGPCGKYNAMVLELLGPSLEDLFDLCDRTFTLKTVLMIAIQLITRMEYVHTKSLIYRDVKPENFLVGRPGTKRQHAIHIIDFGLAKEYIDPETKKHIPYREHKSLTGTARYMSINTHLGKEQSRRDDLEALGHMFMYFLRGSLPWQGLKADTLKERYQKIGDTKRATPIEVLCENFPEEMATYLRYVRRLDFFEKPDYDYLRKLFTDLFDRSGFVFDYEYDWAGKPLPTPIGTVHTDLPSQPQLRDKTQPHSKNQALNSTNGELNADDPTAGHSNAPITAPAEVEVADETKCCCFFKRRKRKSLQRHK
Casein kinase I isoform gamma-3 (Homo sapiens), sequence (Q9Y6M4 whole entry, looked up, canonical isoform): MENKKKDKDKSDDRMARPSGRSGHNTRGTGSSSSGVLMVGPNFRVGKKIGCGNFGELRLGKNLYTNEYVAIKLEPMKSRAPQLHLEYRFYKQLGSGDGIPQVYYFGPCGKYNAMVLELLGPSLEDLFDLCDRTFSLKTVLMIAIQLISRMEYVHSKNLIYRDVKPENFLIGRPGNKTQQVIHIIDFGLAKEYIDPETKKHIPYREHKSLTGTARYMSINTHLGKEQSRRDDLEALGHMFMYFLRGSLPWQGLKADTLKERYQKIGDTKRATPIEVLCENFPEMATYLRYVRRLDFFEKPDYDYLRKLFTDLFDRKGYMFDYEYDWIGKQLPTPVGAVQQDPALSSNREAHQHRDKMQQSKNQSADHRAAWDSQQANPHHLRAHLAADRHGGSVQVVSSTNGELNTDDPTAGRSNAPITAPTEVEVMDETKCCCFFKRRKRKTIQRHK

COc1cc(C=NNc2ncnc3c2cnn3Cc2ccccc2)ccc1O
inhibition [1]: -3.09%
inhibition [2]: 0.15%
inhibition [3]: -1.86%
inhibition [4]: 3.83%
inhibition [5]: 14.8%
inhibition [6]: 0.83%
inhibition [7]: 0.3%
inhibition [8]: -0.38%
inhibition [9]: 6.08%
inhibition [10]: 0.9%
inhibition [11]: 2.73%
inhibition [12]: 0.2%
inhibition [13]: 5.23%
inhibition [14]: 2.79%
inhibition [15]: 16.2%
inhibition [16]: -0.46%
inhibition [17]: -0.27%
inhibition [18]: 3.62%
inhibition [19]: 0.25%

Cc1cc(-c2ccco2)cc(C)c1/C=C/c1cncc(-c2nn[nH]n2)c1
inhibition [1]: 1.08%
inhibition [2]: 0.9%
inhibition [3]: 2.3%
inhibition [4]: 0.87%
inhibition [5]: 2.16%
inhibition [6]: 0.49%
inhibition [7]: 1.75%
inhibition [8]: 0.38%
inhibition [9]: 2.54%
inhibition [10]: -0.91%
inhibition [11]: -1.27%
inhibition [12]: 0.48%
inhibition [13]: 2.4%
inhibition [14]: 0.53%
inhibition [15]: 1.53%
inhibition [20]: -2.45%
inhibition [16]: -0.96%
inhibition [17]: -1.47%
inhibition [18]: -2.94%
inhibition [19]: 0.27%

CCn1c(-c2nonc2N)nc2c(C#CC(C)(C)O)ncc(OCC3CCNCC3)c21
inhibition [1]: 0.7%
inhibition [2]: -1.65%
inhibition [3]: -0.62%
inhibition [4]: -0.87%
inhibition [5]: 4.13%
inhibition [6]: -0.3%
inhibition [7]: 4.17%
inhibition [8]: 6.49%
inhibition [9]: 9.55%
inhibition [10]: 7.2%
inhibition [11]: 1.62%
inhibition [12]: -1.61%
inhibition [13]: 3.91%
inhibition [14]: 1.05%
inhibition [15]: 5.69%
inhibition [20]: -0.95%
inhibition [16]: 4.82%
inhibition [17]: 5.25%
inhibition [18]: 29.4%
inhibition [19]: -2.14%

NS(=O)(=O)c1ccc(-c2ccc3c(NC(=O)C4CC4)n[nH]c3c2)cc1
inhibition [1]: 1.7%
inhibition [2]: 0.52%
inhibition [3]: -0.19%
inhibition [4]: 0.48%
inhibition [5]: 5.13%
inhibition [6]: 2.91%
inhibition [7]: 13.4%
inhibition [8]: 2.18%
inhibition [9]: 5.85%
inhibition [10]: 2.19%
inhibition [11]: 5.48%
inhibition [12]: 3.11%
inhibition [13]: 6.7%
inhibition [14]: 2.07%
inhibition [15]: 4.41%
inhibition [20]: 13.7%
inhibition [16]: 46.3%
inhibition [17]: 1.09%
inhibition [18]: -0.2%
inhibition [19]: 0.84%

Nc1nonc1-c1nc2cnccc2n1C1CCCCC1
inhibition [1]: 0.45%
inhibition [2]: -1.94%
inhibition [3]: 1.85%
inhibition [4]: 5.2%
inhibition [5]: 24.5%
inhibition [6]: 7.81%
inhibition [7]: 44.6%
inhibition [8]: 8.62%
inhibition [9]: 41.5%
inhibition [10]: 4.5%
inhibition [11]: 11.3%
inhibition [12]: 0.8%
inhibition [13]: 5.81%
inhibition [14]: 5%
inhibition [15]: 18%
inhibition [20]: -5.33%
inhibition [16]: 1.64%
inhibition [17]: 3.99%
inhibition [18]: 39.2%
inhibition [19]: -0.8%

Fc1ccc(-c2ncn(C3CCNCC3)c2-c2ccnc(Oc3ccccc3)n2)cc1
inhibition [1]: 2.3%
inhibition [2]: -1.46%
inhibition [3]: 10%
inhibition [4]: -3.4%
inhibition [5]: -1.98%
inhibition [6]: -3.24%
inhibition [7]: -1.87%
inhibition [8]: -2.35%
inhibition [9]: -0.94%
inhibition [10]: -3.17%
inhibition [11]: -2.25%
inhibition [12]: -3.54%
inhibition [13]: -2.32%
inhibition [14]: -3.32%
inhibition [15]: -2.14%
inhibition [20]: -6.2%
inhibition [16]: -4.11%
inhibition [17]: 0.8%
inhibition [18]: -0.83%
inhibition [19]: -3.78%

COc1cc2c(cc1Nc1nc(Nc3ccsc3C(N)=O)c3cc[nH]c3n1)N(C(=O)CN(C)C)CCC2
inhibition [1]: -7.97%
inhibition [2]: 1.11%
inhibition [3]: 10.3%
inhibition [4]: 5.37%
inhibition [5]: 6.76%
inhibition [6]: 4.39%
inhibition [7]: 6.12%
inhibition [8]: 0.86%
inhibition [9]: -1.41%
inhibition [10]: 0.3%
inhibition [11]: -1.3%
inhibition [12]: 3.79%
inhibition [13]: 5.67%
inhibition [14]: 0.94%
inhibition [15]: -0.24%
inhibition [20]: 5.85%
inhibition [16]: 6.19%
inhibition [17]: 15.6%
inhibition [18]: 72%
inhibition [19]: 1.22%
